Among the data in PMC7819943, “Rice protein-binding microarrays: a tool to detect cis-acting elements near promoter regions in rice” are binding signal values, retold here.

The full ranking holds about 39,000 sequences; the median of “fluorescence intensity (a.u.)” is about 4,300, and the highest 2% start at about 39,000. Many of the other results were omitted from the sample, so the highest values are more common in it than they were.

The experiment has as its target T1, OsSMF1 (Oryza sativa, UniProt Q6ZLB0 1-436).
T1 sequence: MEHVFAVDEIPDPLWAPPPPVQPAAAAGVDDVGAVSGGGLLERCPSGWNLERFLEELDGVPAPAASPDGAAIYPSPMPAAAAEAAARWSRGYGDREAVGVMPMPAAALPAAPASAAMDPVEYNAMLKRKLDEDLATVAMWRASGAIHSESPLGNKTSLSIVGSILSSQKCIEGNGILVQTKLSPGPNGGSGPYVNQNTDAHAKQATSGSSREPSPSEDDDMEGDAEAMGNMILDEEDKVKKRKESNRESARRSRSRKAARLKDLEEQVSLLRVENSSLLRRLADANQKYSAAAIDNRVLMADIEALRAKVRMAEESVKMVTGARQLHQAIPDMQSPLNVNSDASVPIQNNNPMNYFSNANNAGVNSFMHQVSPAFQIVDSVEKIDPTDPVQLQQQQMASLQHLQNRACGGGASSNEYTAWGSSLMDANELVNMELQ
As to the kind of experiment: protein-binding microarray (RPBM); PBS, 2% BSA, 51.3 ng/ul salmon testes DNA, 50 uM zinc acetate, 200 nM TF, 25 C, 1 h; high values mean tight binding. The conditions noted are these: protein: recombinant; tags: N-terminal polyhistidine and DsRed monomer fusion (pET32a); chain copies: 2; label: CyDye5-dUTP incorporated in the synthesized complementary strand; 3' TTTTT single-stranded linker to array surface; dsDNA, one strand shown. The essentials: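 A custom Agilent array was converted to double-stranded form by primer extension with Cy5-dUTP and blocked with 2% BSA. Protein at 200 nM in PBS with 2% BSA, salmon testes DNA and 50 µM zinc acetate was applied for 1 h at 25 °C, followed by washing. The proteins were polyhistidine–DsRed N-terminal fusions of transcription factors, expressed in E. coli BL21-CodonPlus and Ni–NTA-purified. The binding signal is per-feature fluorescence intensity (arbitrary units) from an Axon 4000B scanner.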
Turning to “CCCAGCACCCTACTACACCAACATACTCCTACGTGGAGCACGGAGTCACCTAGTGCAG”, the binding signal is 6040 fluorescence intensity (a.u.).
With “CCTGCATGCGTGGCTGCGCTCACTGTCGTTATTTGCTTTACGGAGTCACCTAGTGCAG” the figure was 5080 fluorescence intensity (a.u.); with “ATACGGCACCATTTACGTGTATATGTGTCGTACATGCATACGGAGTCACCTAGTGCAG”, 3470 fluorescence intensity (a.u.).
Consider “GGAGGGTGGGGTAGGAGAGGATGCGGCGGGCGCCATGGCTCGGAGTCACCTAGTGCAG”, for which the binding signal is 3450 fluorescence intensity (a.u.).
For “CCGTCGCCGCCAAGCATCGAGCCGCCGGCCACAGCAGCCGCGGAGTCACCTAGTGCAG” the value was 42100 fluorescence intensity (a.u.).
In the case of “GCGCTGACGTGTCGCTATCCTACTGGAACACACCACGTCACGGAGTCACCTAGTGCAG”, the binding signal is 46500 fluorescence intensity (a.u.).
Turning to “CCCTGCGCTGCCACGCGGCCGGCATCCGCCAAAGCAACAGCGGAGTCACCTAGTGCAG”, the binding signal was 4880 fluorescence intensity (a.u.).
Turning to “AGTGCATGCGTGTGCGCCTGCCTGCTTACTTCCATCTCGACGGAGTCACCTAGTGCAG”, the binding signal was 7880 fluorescence intensity (a.u.).
For “CCCGCGCCGCGGCGGATCGATGGAGCTGTTCGAGCGCGCGCGGAGTCACCTAGTGCAG” the value was 3160 fluorescence intensity (a.u.).
With “AAAGCCGCACACGTGTTTCCCGCGACCGCGCCACGTCACCCGGAGTCACCTAGTGCAG” the figure was 46700 fluorescence intensity (a.u.); with “GTCAGTCACCGCCCTGTGGGGCCCACCCACCCGCGCCGTCCGGAGTCACCTAGTGCAG”, 9640 fluorescence intensity (a.u.).
Turning to “CCATGGCACCTCCTCCTACGCCAGCACCGCTGCCGTGATGCGGAGTCACCTAGTGCAG”, the binding signal was 4800 fluorescence intensity (a.u.).
Consider “TAACATAGTTGATATTGTTTAATGTCATGACAAAGAATGACGGAGTCACCTAGTGCAG”, for which the binding signal was 3580 fluorescence intensity (a.u.).
For “GCTTGCTGCTGCTGCTGCTGATAGTTTAGCTTGAGAGAGCCGGAGTCACCTAGTGCAG” the value was 22700 fluorescence intensity (a.u.); for “CCACGCGCTCTATAAGTAGACGGCTCTTCGGCGCGTGTCACGGAGTCACCTAGTGCAG”, 3400 fluorescence intensity (a.u.).
As to “CCTCTCGTGGCATCGCATCGCATCGTGTCCTCTGCGACTGCGGAGTCACCTAGTGCAG”, the binding signal is 3630 fluorescence intensity (a.u.).
For “CGGCCGCGTCAGGGAGGACGCCGCGCGGCACTACTTCCGGCGGAGTCACCTAGTGCAG” the value was 3870 fluorescence intensity (a.u.); for “CACCTATCCATCCATCCATGTGTGGTGTCGTGTCAGCGTTCGGAGTCACCTAGTGCAG”, 6950 fluorescence intensity (a.u.).
With “AGCACCACGGTCAATGCCACGTATGTGCCACGTCATCCAACGGAGTCACCTAGTGCAG” the figure was 46600 fluorescence intensity (a.u.); with “GACTACGCGTACGCCACGCCACAACGCTTCTCGCTCTCCCCGGAGTCACCTAGTGCAG”, 4510 fluorescence intensity (a.u.); with “CGAGTTTAGAATCCACACCATGATTACATGTAAACAACGTCGGAGTCACCTAGTGCAG”, 44700 fluorescence intensity (a.u.).
With “ACCCACACACCCACACCCACACGTCAAAGACCCACGGTTTCGGAGTCACCTAGTGCAG” the figure was 3160 fluorescence intensity (a.u.); with “GGAGGAAAATGGCCCTGATCAGCATCAGGGCAAGTACTATCGGAGTCACCTAGTGCAG”, 3200 fluorescence intensity (a.u.); with “ATCCTCAACTCAATCCCGACGAAATCCCCTTCGATTTGAGCGGAGTCACCTAGTGCAG”, 3290 fluorescence intensity (a.u.).
On to “TAGTCCTCCTTGGCTACGGTGTCATAGATCGAGGCCTCCGCGGAGTCACCTAGTGCAG”, for which the binding signal was 50200 fluorescence intensity (a.u.).
With “CCGTCGACTCTGTGCCACGTCCTGTTGCTCGTCGGATTCCCGGAGTCACCTAGTGCAG” the figure was 14000 fluorescence intensity (a.u.); with “TGGGAGCGCTGGGGCTGGCCATCTCTCCTTGCCTGCTGTGCGGAGTCACCTAGTGCAG”, 29400 fluorescence intensity (a.u.).
For “TTTAGATGGCGGTTTTGGCTGACGTGGCACATATGTGGCTCGGAGTCACCTAGTGCAG” the value was 33100 fluorescence intensity (a.u.).
With “ATTTCTAATGCCACGTTAACGCCACGTGGAAAGAAGACCGCGGAGTCACCTAGTGCAG”, the binding signal was 17900 fluorescence intensity (a.u.).
For “AGAGCCGAGGCCCGAATTCCTCCGGTCCTCCTCGTGACCCCGGAGTCACCTAGTGCAG” the value was 15400 fluorescence intensity (a.u.).
With “GGACACACACCCACACGCGCATCCATCCATCCATCCATCCCGGAGTCACCTAGTGCAG” the figure was 3220 fluorescence intensity (a.u.); with “GTCATGGATCAAATCATCATGTATATCATCCGTCGTCGTGCGGAGTCACCTAGTGCAG”, 3180 fluorescence intensity (a.u.).
With “GGTGTGGCGTGAGCGTGACACGGTGTCAACTGTCAAGTGTCGGAGTCACCTAGTGCAG” the figure was 3400 fluorescence intensity (a.u.); with “GCCGTGCCGTGCCGTGCCGGCCCGCGGGCTCGGCCAGCGGCGGAGTCACCTAGTGCAG”, 30700 fluorescence intensity (a.u.).
As for “CACTCCCATTCCCATCCTCCACATCCCGCGCCATCGACCTCGGAGTCACCTAGTGCAG”, the binding signal is 3400 fluorescence intensity (a.u.).
For “ATAATAGCACATGTGGATATCTGTAGAATTCATTTCGTGTCGGAGTCACCTAGTGCAG” the value was 3550 fluorescence intensity (a.u.).
With “GAAGTGCCACGTAAGCACCACATCAATGCCACGTCAGATGCGGAGTCACCTAGTGCAG” the figure was 38800 fluorescence intensity (a.u.); with “TGGGCCGTGATTGAGGCCTATATATACGTGGCCTGACAAACGGAGTCACCTAGTGCAG”, 4000 fluorescence intensity (a.u.); with “TCATCTCATCTCTCCACGTCACCCGACTCCGACTCCGTGGCGGAGTCACCTAGTGCAG”, 16900 fluorescence intensity (a.u.).
Turning to “GGAGTGGCGGGGTTGCGGCATTGGGAGCTGACGTGGCCGCCGGAGTCACCTAGTGCAG”, the binding signal was 25400 fluorescence intensity (a.u.).
Regarding “TGAAATGCTATGTTGGTCCAGACTTCCGCTACGAAGGAGACGGAGTCACCTAGTGCAG”, the binding signal was 65100 fluorescence intensity (a.u.).
In the case of “ACTCCCCTCCCCGCCACGTCGCCATTCTTCCCGCTCCTGACGGAGTCACCTAGTGCAG”, the binding signal is 11800 fluorescence intensity (a.u.).
